# Assay results from the supplement of paper PMC11732987, “Enantioselective OTUD7B fragment discovery through chemoproteomics screening and high-throughput optimisation” (Communications Chemistry, 2025).
# Values without a mark were called inactive.
# Assays:
# Assay in all cases: log2 ratio of Biotin-Ahx-Ub-VS probe labelling (fragment/DMSO); higher = less target engagement (more negative = stronger competition), active = hit call of the paper (q ≤ 0.05, log2 ratio ≤ -1)
# Settings in all cases: compound concentration: 200 uM; treatment time: 3 h
# [1] = biological target: T1, ALG13 (UniProt Q9NP73)
# T1 sequence (whole entry): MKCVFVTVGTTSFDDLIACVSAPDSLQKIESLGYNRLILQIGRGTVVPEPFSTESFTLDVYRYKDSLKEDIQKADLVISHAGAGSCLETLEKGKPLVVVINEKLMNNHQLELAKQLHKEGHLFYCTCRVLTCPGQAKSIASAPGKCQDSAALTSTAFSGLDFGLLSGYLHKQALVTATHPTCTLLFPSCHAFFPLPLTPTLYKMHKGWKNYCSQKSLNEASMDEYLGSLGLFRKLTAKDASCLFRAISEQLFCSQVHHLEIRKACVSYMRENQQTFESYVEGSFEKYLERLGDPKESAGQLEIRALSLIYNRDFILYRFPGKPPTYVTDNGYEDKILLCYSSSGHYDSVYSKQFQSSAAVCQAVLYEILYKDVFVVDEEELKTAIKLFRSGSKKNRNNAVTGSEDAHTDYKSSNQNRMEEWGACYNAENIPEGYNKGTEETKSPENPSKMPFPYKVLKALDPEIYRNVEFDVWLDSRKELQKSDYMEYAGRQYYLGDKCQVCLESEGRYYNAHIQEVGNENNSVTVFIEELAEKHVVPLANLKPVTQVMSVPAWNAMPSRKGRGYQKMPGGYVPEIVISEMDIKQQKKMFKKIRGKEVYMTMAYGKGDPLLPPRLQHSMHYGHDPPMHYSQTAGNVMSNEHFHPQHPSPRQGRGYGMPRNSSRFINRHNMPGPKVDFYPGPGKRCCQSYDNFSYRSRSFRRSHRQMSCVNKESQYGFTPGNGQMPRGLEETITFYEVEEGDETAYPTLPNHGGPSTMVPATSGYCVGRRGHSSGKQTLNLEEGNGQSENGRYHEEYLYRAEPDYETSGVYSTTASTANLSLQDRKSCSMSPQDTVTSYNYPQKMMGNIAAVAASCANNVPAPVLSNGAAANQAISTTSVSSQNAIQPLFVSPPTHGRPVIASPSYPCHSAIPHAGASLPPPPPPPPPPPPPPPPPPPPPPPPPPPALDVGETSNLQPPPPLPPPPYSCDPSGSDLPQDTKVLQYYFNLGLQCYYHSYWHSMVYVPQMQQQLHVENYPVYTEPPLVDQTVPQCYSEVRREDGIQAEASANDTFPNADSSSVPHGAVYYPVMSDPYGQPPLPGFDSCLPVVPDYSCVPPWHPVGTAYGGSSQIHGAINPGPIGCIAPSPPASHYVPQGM
# Method in brief: (§1)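 Each value is an average log2 ratio of fragment to vehicle, tested by unpaired t-test. The underlying Spectronaut label-free quantities were global-median-normalised, and only proteins with ≥2 unique peptides were included. Triplicate HEK293T lysate samples (495 µg) were exposed to fragment at 200 µM or vehicle for 3 h, then to Biotin-Ahx-Ub-VS at 0.5 µM final for 1 h, before NeutrAvidin enrichment of labelled DUBs, LysC and trypsin digestion, and diaPASEF LC-MS/MS.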
# [2] = biological target: ATXN3 (UniProt P54252)
# Method in brief: as §1
# [3] = biological target: T2, BAP1 (UniProt Q92560)
# T2 sequence (whole entry): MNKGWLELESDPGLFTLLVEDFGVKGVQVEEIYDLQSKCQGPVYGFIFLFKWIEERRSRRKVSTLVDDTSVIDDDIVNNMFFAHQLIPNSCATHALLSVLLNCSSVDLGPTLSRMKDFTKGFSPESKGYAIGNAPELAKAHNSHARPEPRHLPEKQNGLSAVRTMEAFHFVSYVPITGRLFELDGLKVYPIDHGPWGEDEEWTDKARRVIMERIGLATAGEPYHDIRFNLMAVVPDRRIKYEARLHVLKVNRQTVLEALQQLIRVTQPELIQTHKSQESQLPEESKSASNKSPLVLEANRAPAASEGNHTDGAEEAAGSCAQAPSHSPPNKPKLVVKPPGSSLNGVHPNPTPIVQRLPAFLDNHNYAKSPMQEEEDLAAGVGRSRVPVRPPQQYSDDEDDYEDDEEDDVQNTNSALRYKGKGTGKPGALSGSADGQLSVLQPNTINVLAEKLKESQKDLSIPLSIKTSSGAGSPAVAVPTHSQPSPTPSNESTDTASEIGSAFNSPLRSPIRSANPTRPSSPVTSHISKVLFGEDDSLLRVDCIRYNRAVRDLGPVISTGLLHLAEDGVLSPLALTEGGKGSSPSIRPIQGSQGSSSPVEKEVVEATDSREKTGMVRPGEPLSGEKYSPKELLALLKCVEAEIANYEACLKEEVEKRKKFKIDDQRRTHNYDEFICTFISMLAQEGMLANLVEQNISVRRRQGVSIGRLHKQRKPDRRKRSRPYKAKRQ
# Method in brief: as §1
# [4] = biological target: EIF3F (UniProt O00303)
# Method in brief: as §1
# [5] = biological target: EIF3H (UniProt O15372)
# Method in brief: as §1
# [6] = biological target: T3, FAM105A (UniProt Q9NUU6)
# T3 sequence (whole entry): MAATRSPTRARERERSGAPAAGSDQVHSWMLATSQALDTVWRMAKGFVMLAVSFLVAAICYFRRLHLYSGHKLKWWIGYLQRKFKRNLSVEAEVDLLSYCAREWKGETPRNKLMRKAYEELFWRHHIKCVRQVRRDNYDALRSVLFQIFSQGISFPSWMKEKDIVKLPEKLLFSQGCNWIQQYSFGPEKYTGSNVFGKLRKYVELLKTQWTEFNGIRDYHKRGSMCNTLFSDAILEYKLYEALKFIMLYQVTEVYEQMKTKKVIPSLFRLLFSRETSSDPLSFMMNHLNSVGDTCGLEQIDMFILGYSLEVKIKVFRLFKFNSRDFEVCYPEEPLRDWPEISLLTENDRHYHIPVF
# Method in brief: as §1
# [7] = biological target: OTUB1 (UniProt Q96FW1)
# Method in brief: as §1
# [8] = biological target: T4, OTUD4 (UniProt Q01804)
# T4 sequence (whole entry): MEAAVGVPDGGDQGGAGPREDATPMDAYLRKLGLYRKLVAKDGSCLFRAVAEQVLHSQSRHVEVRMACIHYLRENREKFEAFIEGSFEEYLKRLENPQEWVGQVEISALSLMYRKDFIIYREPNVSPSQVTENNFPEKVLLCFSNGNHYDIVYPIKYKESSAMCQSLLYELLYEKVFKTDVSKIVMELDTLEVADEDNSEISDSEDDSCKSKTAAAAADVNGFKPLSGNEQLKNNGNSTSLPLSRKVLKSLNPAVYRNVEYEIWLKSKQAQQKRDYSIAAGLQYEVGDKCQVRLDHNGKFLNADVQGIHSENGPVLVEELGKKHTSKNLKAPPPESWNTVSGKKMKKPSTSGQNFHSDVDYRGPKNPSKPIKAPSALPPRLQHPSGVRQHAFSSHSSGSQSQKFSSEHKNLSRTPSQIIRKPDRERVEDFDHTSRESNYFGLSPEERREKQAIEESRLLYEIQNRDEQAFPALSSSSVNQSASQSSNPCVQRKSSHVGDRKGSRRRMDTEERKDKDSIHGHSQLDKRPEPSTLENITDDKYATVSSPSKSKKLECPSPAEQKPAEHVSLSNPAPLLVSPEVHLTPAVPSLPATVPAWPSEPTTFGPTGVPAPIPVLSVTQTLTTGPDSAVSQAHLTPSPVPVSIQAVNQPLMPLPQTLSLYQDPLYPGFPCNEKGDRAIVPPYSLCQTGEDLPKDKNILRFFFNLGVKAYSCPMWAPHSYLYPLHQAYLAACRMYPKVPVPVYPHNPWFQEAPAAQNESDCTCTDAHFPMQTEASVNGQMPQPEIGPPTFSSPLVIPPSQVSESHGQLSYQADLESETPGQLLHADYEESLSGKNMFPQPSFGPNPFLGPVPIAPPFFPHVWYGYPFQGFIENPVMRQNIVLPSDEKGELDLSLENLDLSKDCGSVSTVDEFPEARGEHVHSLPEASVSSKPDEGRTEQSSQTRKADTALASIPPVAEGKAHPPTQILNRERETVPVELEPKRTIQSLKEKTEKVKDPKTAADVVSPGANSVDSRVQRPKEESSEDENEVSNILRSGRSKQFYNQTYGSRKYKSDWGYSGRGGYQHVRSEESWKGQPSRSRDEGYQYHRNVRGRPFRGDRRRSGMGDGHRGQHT
# Method in brief: as §1
# [9] = biological target: T5, OTUD5 (UniProt Q96G74)
# T5 sequence (whole entry): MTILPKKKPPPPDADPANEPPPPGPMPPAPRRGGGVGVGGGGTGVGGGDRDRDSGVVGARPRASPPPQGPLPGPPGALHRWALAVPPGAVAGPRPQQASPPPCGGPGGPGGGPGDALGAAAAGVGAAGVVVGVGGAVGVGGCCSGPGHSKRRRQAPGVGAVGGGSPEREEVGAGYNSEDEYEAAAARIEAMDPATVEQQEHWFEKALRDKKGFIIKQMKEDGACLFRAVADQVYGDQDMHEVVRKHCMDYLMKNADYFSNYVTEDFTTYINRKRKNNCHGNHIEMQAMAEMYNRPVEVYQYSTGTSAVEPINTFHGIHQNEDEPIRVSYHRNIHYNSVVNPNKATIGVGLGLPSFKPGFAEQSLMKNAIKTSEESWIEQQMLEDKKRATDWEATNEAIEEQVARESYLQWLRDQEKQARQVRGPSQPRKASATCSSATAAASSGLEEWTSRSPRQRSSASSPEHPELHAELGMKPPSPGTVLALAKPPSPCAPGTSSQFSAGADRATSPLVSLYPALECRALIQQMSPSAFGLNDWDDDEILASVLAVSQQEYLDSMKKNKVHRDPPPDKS
# Method in brief: as §1
# Chain of EIF3H (O15372 whole entry): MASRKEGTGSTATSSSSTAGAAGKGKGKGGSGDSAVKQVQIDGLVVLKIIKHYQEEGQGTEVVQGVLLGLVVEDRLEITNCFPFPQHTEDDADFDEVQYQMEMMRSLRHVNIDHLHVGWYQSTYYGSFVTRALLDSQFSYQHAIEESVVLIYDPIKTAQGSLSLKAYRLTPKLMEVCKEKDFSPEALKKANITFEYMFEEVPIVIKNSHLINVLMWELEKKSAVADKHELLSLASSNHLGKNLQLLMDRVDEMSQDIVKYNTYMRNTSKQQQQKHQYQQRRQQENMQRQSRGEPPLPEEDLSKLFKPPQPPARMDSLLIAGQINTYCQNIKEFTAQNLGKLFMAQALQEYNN
# Chain of EIF3F (O00303 whole entry): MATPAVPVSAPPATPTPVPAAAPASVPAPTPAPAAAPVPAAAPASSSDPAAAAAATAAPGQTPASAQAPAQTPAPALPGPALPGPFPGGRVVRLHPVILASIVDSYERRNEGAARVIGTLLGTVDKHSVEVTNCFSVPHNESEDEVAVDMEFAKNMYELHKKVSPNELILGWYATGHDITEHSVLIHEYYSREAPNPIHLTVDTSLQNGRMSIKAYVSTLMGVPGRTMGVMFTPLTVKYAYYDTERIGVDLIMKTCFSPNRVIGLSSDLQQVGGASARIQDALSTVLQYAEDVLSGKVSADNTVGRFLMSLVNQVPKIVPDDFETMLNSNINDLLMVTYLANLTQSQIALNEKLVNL
# Chain of OTUB1 (Q96FW1 whole entry): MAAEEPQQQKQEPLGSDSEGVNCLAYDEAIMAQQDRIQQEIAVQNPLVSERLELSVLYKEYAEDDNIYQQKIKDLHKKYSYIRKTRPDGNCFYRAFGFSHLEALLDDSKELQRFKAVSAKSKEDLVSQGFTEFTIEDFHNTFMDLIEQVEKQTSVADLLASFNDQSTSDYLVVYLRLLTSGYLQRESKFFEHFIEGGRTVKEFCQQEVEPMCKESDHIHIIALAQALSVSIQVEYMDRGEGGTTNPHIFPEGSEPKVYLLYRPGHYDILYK
# Chain of ATXN3 (P54252 whole entry): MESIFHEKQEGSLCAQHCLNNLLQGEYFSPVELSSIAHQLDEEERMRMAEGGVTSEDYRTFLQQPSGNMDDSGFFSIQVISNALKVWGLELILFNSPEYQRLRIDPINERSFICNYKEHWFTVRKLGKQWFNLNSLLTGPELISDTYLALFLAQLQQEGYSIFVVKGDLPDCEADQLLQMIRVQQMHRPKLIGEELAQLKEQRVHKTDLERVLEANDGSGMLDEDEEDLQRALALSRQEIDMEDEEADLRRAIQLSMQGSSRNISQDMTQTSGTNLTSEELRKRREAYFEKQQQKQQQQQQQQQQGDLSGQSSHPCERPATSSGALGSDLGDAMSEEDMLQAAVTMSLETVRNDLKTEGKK
compound,measurement,setting,value
Cc1ccc(C(=O)NCCNC(=O)CCl)cc1,log2 ratio of Biotin-Ahx-Ub-VS probe labelling,[1],-0.0475
same,log2 ratio of Biotin-Ahx-Ub-VS probe labelling,[2],-0.159
same,log2 ratio of Biotin-Ahx-Ub-VS probe labelling,[3],-1.49 (active)
same,log2 ratio of Biotin-Ahx-Ub-VS probe labelling,[4],-0.13
same,log2 ratio of Biotin-Ahx-Ub-VS probe labelling,[5],-0.101
same,log2 ratio of Biotin-Ahx-Ub-VS probe labelling,[6],-0.349
same,log2 ratio of Biotin-Ahx-Ub-VS probe labelling,[7],-0.162
same,log2 ratio of Biotin-Ahx-Ub-VS probe labelling,[8],-0.371
same,log2 ratio of Biotin-Ahx-Ub-VS probe labelling,[9],-0.264
